tested on: THRa:RXRa (NR concentration 90 nM, RXRa partner concentration 90 nM); test: PBM binding z-score (relative to random genomic background probes); higher = stronger binding; sequences stand for … in GC…GCGATTGACAGCGTAGAATGAAGG
How it was run: (§1)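 Binding z-scores were set against random background probes. The data came from custom Agilent 4×180K protein-binding microarrays carrying double-stranded probes with 34-nt variable regions, incubated 1 h with ligand-free nuclear receptor dimers. Partner-specific antibodies detected binding, and scanned fluorescence was regression-normalized.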

| Sequence | PBM binding z-score |
| --- | --- |
| TCAGACAGGTGAAGGTAACTCAAGTACGCAGTCG | 1.68 |
| TCGAGTAGGTTAGTCGGGGCAGTCAGCCAACATA | 0.854 |
| ACTCGGAGGACAAAGGCCAGAGCTACGCCAGTGA | 0.389 |
| CCTGCTAGGTCAATGGGCAGCTAAAGCAGCTCGC | 1.99 |
| TGAACGAGGTTATAAGATCAGGGAACGTTGCAAA | 1.43 |
| ACTAGCAGGCCAAGTTTGAGTCACTCAAACAAAG | -0.188 |
| ATCTCTAGGTAACCAGGTTCAGTGAATGCCGAAC | 1.33 |
| AGAGTGAGGTTATTAAGATCAGGGAATTGCGGTC | 2.12 |
| CCTAGCAGGGCAGGGTCACTCAAGCATTTCGCTT | 2.8 |
| TTACCAAGGTGAAAGGTAGTTGATGCACGCCTTG | 1.73 |
| CCTGCTAGGTTATGGTCAGCTAATCTACAGTATG | 0.383 |
| ACCGAAAGGTCGTGAGGTGAGTATACAGAAAGGC | 3.48 |
| ACAGACAGGTGGTGAAGGTAACTCAGGCTATCAT | 0.769 |
| ACTAGTTGGTCAGCTGAGGTCACCCACAATTCGG | 4.97 |
| GGTTGTAGATCAAGGTTAAGAAAGACTAAGCTAA | 1.53 |
| GTACCAAGGGGAATAGGTCGTTGATGAGTAGGCG | 0.124 |
| CCTTACGGGTCACTCCAGCTTATAGCATCGGAGT | 2.22 |

tested on: THRa homodimer (NR concentration 90 nM); test: as above
How it was run: as §1

| Sequence | PBM binding z-score |
| --- | --- |
| TATACAGGGTCAAAGGCCAGGGTACGAATGTCGA | 1.2 |
| TCTAGGAGGCCAGAGGGTCACTCAAGAGGTACGG | 0.0241 |
| TCATATAGGTATACAGGTGAAAGTCCGTAAGTTA | 0.585 |
| TTACCTAGGTGAGCTGAGGTCGTTGATCCAACTC | 2.11 |
| CGTCCAAGGTCAGCAGGGCAGTGAAAGCGACGTG | 1.9 |
| ACTATTAGTTGAGACGAGGGGAACCGATAGGTTG | -0.473 |
| ATCTCTTGGTAAAGTTCAGTGAAAGATCGATAGA | 0.154 |
| CCTAGCAGGCCAGGGTCACTCATGCATTTCGCTT | 1.04 |
| ATCGAAAGGCCGAGGTGAGTATAGAGAAAGGGAA | 0.0762 |
| TCATATAGGAAAACAGGTGAAAGTCCGTAAGTTA | 0.187 |
| TAATATAGGTAAAGGTGAAAGTCGAACGATATGA | 0.232 |
| CCTATTAGTTGACCATAAGGGCAACCGAAGCTCG | 1.34 |
| CGTACTAGGTCAAGGACAGTGAATCTCCGCACGC | 2.42 |
| GCTATTAGTTGAAAGGGCAGCCGAATGATTCTCG | -0.775 |
| GCTAGCAGGCCAATTGGGTCACTCAATGACGGGC | 0.0976 |
| CAGCCTATGTCAGGGCCAGTATAGGAGGAACGTT | -0.168 |
| TGAATGAGGATATAAGATCAGGGAACGTTGCAAA | -0.316 |
| ACTAGCTGGCCAAGTTTGGGTCACTCAAACAAAG | 0.793 |
| TCATATAGGTAAACAGGTGAAAGACCGTAAGTTA | 0.114 |
| CGAACGAGGGCATGAATTGATAGCAAATGCCGAT | -0.496 |

| Sequence | PBM binding z-score |
| --- | --- |
| AGAACGAGGGCAATGAGTTGATAGAACGGGTGGC | -0.182 |
| AGTCAAAGTTCATCTAGGTAACGTAAGATATGCT | 0.224 |
| TCAGACAGGTGAAGGTAACTCAAGTACGCAGTCG | 0.516 |
| TCGAGTAGGTTAGTCGGGGCAGTCAGCCAACATA | -0.302 |
| ACTCGGAGGACAAAGGCCAGAGCTACGCCAGTGA | -0.475 |
| CCTGCTAGGTCAATGGGCAGCTAAAGCAGCTCGC | 0.0215 |
| TGAACGAGGTTATAAGATCAGGGAACGTTGCAAA | -0.282 |
| ACTAGCAGGCCAAGTTTGAGTCACTCAAACAAAG | -0.77 |
| ATCTCTAGGTAACCAGGTTCAGTGAATGCCGAAC | 0.822 |
| AGAGTGAGGTTATTAAGATCAGGGAATTGCGGTC | 1.33 |
| CCTAGCAGGGCAGGGTCACTCAAGCATTTCGCTT | 0.567 |
| TTACCAAGGTGAAAGGTAGTTGATGCACGCCTTG | 0.341 |
| CCTGCTAGGTTATGGTCAGCTAATCTACAGTATG | -0.417 |
| ACCGAAAGGTCGTGAGGTGAGTATACAGAAAGGC | 1.28 |
| ACAGACAGGTGGTGAAGGTAACTCAGGCTATCAT | 0.206 |
| ACTAGTTGGTCAGCTGAGGTCACCCACAATTCGG | 5.19 |
| GGTTGTAGATCAAGGTTAAGAAAGACTAAGCTAA | 0.54 |
| GTACCAAGGGGAATAGGTCGTTGATGAGTAGGCG | -0.309 |
| CCTTACGGGTCACTCCAGCTTATAGCATCGGAGT | -0.158 |
